Records with an inconclusive call do not appear. Activity calls are given as the source filed them. Unless noted, calls follow the shape of the dose curve; as a rule, active = well fitted curve in the direction sought with a large enough effect; inconclusive = small, poorly fitted or top-dose-only effect, or another doubt; inactive = no such curve, though single readings can be large; an effect the other way counts as inactive or inconclusive.
Legend:
[1] = qHTS for differential inhibitors of proliferation of Plasmodium falciparum line HB3 (AID 1886); settings: Potency: Plasmodium falciparum HB3 proliferation inhibition;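 also: parasites grown with compound for 72 h before SYBR Green readout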
[2] = target: Ferritin light chain (Equus caballus) (UniProt P02791); experiment: qHTS Validation Assay for Identification of Novel General Anesthetics (AID 2323); also: series mostly up to about 77 µM
Sequence of Ferritin light chain (Equus caballus) (P02791 2-175 limits assumed): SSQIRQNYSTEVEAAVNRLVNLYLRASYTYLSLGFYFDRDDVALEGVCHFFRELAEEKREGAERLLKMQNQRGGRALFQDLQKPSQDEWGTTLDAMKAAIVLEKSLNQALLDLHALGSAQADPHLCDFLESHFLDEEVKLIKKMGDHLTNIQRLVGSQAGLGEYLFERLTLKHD
Procedure, shortened: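 Competitive displacement of the profluorescent anesthetic 1-AMA (50% saturated, PBS) from 10 uM apoferritin, 10 min, room temperature. Activity is normalized 380/535 nm fluorescence; concentration-response fitted with a four-parameter Hill equation.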

[3] = target: ATP-dependent DNA helicase Q1 (Homo sapiens) (UniProt P46063); experiment: qHTS Validation Assay for Inhibitors of RecQ-Like Dna Helicase 1 (RECQ1) (AID 2353)
Sequence of ATP-dependent DNA helicase Q1 (Homo sapiens) (P46063 whole entry, looked up): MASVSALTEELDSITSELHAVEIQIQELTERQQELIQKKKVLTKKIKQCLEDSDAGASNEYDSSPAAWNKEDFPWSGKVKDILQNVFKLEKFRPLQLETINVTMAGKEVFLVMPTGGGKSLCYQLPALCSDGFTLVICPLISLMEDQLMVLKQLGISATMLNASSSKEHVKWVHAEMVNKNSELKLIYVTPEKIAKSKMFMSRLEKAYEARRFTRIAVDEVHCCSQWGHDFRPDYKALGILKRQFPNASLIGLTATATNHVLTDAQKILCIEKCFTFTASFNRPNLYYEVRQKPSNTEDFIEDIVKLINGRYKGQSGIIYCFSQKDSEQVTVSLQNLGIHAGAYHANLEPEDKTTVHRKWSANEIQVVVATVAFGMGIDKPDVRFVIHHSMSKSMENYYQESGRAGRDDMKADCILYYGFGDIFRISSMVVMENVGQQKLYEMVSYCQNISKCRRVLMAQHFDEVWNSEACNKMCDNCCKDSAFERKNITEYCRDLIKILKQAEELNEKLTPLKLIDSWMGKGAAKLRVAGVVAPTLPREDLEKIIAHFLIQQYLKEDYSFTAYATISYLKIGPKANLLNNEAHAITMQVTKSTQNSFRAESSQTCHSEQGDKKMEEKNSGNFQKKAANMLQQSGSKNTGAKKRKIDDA
Procedure, shortened: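 50 nM RECQ1T1 preincubated 15 min with compound in Tris pH 8.0 buffer with MgCl2, DTT, Tween-20 and 2.5 ug/ml poly(dI-dC); started with 200 nM TAMRA/BHQ-2 forked duplex and 2 mM ATP. Unwinding read as fluorescence (525/598 nm), two reads 2 h apart.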

[4] = target: RecQ-like DNA helicase BLM (Homo sapiens) (UniProt P54132); experiment: qHTS Validation Assay for Inhibitors of Bloom's syndrome helicase (BLM) (AID 2364)
Procedure, shortened: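 50 nM BLM preincubated 15 min at room temperature with compound in pH 8.0 Tris buffer containing 2.5 ug/ml poly(dI-dC); started with 200 nM TAMRA/BHQ-2 forked duplex and 2 mM ATP (final). Unwinding read as TAMRA fluorescence increase, two reads 2 h apart.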

[5] = Cytometric Cell-Based qHTS for Inhibitors of the mTORC1 Signaling Pathway in MEF (Tsc2-/-, p53-/-) Cells (AID 2660);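 also: percent of cells above a phospho-rpS6 to PI ratio cutoff in each well; series mostly up to about 38 µM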
Procedure, shortened: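 Immunofluorescence qHTS of rpS6 Ser235/236 phosphorylation: MEFs (Tsc2-/-, p53-/-) treated 24 h, 37 C, in DMEM + 10% FBS. Alexa-488 signal normalized to PI count, referenced to rapamycin (7.5 nM) and DMSO; PI cell number recorded for viability.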

[6] = High Content Imaging Cell-Based qHTS for Inhibitors of the mTORC1 Signaling Pathway in MEF (Tsc2-/-, p53-/-) Cells (AID 2666);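 also: percent of cells scored positive for phospho-rpS6 Ser235/236 immunostaining by imaging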
Procedure, shortened: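 Phospho-rpS6 (Ser235/236) immunofluorescence, normalized and scored as % positive cells using rapamycin and DMSO controls, was read in empty-vector Tsc2-/-, p53-/- MEFs after 24 h compound exposure at 37 C; propidium iodide counted cells.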

[7] = High Content Imaging Cell-Based qHTS for Inhibitors of the mTORC1 Signaling Pathway in MEF Cells (AID 2667);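 also: Tsc2-/- p53-/- MEFs stably re-expressing wild-type Tsc2 exposed 24 h; series mostly up to about 38 µM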
Procedure, shortened: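 WT MEFs (Tsc2-/-, p53-/- re-expressing Tsc2), in DMEM + 10% FBS, were treated with compound for 24 h at 37 C. Cells were then fixed and stained for phospho-rpS6 Ser235/236 with propidium iodide as cell count. Values are % positive cells, with thresholds set against rapamycin-treated cells.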

[8] = Cytometry Cell-Based qHTS for Inhibitors of the mTORC1 Signaling Pathway in MEF cells (AID 2668);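 also: Tsc2-/- p53-/- mouse embryonic fibroblasts stably re-expressing wild-type Tsc2; percent cells positive for phospho-rpS6 Ser235/236 relative to propidium iodide stain; series mostly up to about 38 µM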
Procedure, shortened: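 Phospho-rpS6 (Ser235/236) immunofluorescence over PI signal, scored as % positive cells using thresholds from 7.5 nM rapamycin and DMSO wells, after 24 h compound exposure of WT-Tsc2-rescued Tsc2-/-, p53-/- MEFs. PI cell count recorded for viability.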

[9] = Validation screen for small molecules that induce DNA re-replication in MCF 10A normal breast cells (AID 463097); also: nearly all actives have a fitted effect of over 60% in size
Procedure, shortened: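 Read-out is Hoechst total nuclear intensity by fluorescence scanning imager, flagging increased high-DNA-content nuclei. Compounds were incubated with MCF 10A cells for 48 hr (37 C, 5% CO2) before 40 min staining.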

[10] = target: Ubiquitin carboxyl-terminal hydrolase 2 (Homo sapiens) (UniProt O75604); experiment: qHTS Validation Assay for Inhibitors of Ubiquitin-specific Protease USP2a Using CHOP2 as the Reporter (AID 463106)
Sequence of Ubiquitin carboxyl-terminal hydrolase 2 (Homo sapiens) (O75604 whole entry, looked up): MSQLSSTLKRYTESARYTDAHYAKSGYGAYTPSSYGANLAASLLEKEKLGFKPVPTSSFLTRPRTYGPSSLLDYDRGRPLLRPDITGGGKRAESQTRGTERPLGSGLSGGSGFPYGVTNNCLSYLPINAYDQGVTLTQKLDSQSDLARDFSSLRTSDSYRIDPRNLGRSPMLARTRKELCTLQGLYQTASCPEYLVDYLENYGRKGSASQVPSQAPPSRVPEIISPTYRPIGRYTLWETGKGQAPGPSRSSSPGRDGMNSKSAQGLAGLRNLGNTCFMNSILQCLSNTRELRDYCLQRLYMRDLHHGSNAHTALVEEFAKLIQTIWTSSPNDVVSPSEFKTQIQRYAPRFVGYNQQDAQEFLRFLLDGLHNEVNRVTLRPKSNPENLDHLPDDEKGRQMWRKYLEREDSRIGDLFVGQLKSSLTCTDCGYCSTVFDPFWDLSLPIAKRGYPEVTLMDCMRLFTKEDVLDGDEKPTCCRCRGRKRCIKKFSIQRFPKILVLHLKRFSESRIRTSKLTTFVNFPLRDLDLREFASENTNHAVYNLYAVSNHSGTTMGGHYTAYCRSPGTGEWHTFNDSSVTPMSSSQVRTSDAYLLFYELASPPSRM
Procedure, shortened: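 USP2 core (10 nM final) was preincubated with compound 30 min at RT in pH 8.0 Tris/CaCl2/beta-ME/CHAPS buffer. Ub-CHOP2 and reporter substrate (25 nM final each) were then added, with fluorescence (Ex 485/Em 531) read after 60 min. Data were normalized to NEM full inhibition and fitted to concentration-response curves.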

[11] = target: DNA polymerase III PolC-type (Bacillus subtilis (strain 168)) (UniProt P13267); experiment: qHTS Validation Assay for the Inhibitors of DNA Replication in Gram-Positive Bacteria (AID 485295);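 also: reconstituted holoenzyme with PolC plus beta clamp SSB and primase; PicoGreen fluorescence of double-stranded DNA made on primed circular M13 template; series mostly up to about 57 µM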
Sequence of DNA polymerase III PolC-type (Bacillus subtilis (strain 168)) (P13267 whole entry, looked up): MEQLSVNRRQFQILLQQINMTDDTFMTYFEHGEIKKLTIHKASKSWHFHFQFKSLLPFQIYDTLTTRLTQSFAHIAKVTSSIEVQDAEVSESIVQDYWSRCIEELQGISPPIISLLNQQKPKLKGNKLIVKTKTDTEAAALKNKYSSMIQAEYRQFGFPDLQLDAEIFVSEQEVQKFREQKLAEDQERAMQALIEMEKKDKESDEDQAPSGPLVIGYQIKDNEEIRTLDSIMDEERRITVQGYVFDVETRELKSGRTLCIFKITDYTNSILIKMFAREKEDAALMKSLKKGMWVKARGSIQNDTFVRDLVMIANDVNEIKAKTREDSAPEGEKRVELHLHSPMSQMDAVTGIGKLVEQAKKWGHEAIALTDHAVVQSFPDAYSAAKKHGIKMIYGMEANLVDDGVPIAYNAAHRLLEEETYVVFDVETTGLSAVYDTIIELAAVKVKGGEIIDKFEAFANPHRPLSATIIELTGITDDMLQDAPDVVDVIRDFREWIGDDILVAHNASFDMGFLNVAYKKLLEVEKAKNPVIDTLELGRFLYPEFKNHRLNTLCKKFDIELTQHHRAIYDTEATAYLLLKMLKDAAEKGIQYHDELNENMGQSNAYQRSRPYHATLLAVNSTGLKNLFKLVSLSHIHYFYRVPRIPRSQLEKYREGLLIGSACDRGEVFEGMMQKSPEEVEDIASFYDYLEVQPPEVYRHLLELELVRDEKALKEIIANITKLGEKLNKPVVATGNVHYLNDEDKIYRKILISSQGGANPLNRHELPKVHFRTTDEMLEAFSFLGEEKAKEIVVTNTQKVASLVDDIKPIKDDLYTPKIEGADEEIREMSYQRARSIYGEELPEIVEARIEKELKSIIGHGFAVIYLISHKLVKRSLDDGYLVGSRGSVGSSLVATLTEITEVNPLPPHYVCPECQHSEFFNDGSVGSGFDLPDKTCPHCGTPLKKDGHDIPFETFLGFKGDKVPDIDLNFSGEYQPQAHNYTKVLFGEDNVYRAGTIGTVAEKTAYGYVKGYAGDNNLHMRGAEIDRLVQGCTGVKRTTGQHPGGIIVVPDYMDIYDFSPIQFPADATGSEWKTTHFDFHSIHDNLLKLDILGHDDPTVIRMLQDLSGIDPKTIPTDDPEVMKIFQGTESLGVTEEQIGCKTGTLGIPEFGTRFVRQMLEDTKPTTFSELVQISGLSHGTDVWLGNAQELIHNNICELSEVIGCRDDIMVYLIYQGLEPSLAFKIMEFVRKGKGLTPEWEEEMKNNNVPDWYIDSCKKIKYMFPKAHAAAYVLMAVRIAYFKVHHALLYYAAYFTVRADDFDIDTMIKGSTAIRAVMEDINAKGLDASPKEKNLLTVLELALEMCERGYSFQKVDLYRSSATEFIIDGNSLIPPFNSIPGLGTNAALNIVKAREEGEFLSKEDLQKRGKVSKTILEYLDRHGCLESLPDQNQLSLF
Procedure, shortened: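 Double-stranded DNA product detected by PicoGreen fluorescence after EDTA quench. Compound incubated with B. subtilis holoenzyme (PolC, beta subunit, SSB, primase) before substrate addition; primed replication of M13Gori with dNTPs and NTPs at room temperature; DMSO defines 0% inhibition.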

[12] = target: Tumor susceptibility gene 101 protein (Homo sapiens) (UniProt Q99816); experiment: qHTS Validation Assay for Iinhibitors of HIV-1 Budding by Blocking the Interaction of PTAP/TSG101 (AID 485342; calls by dose curve)
Sequence of Tumor susceptibility gene 101 protein (Homo sapiens) (Q99816 whole entry, looked up, the tested form may be a part): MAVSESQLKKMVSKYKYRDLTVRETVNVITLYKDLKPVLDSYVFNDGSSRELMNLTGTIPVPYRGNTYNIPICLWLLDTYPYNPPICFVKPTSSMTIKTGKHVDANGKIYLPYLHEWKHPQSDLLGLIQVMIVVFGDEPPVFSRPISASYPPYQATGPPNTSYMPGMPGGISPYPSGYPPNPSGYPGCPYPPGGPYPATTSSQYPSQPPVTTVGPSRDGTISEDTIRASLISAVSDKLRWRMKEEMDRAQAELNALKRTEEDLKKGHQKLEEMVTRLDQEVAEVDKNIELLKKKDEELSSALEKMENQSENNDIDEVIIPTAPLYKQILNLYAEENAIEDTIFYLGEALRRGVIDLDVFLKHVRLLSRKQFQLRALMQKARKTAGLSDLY
Procedure, shortened: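 Fluorescence polarization of 50 nM FITC-PTAP peptide bound to 10 uM Tsg101 binding domain was read after 20 min room-temperature incubation with compounds, in 10 mM HEPES pH 7.5, 0.15 M NaCl, 0.01% Tween 20.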

[13] = qHTS Validation Assay to Find Inhibitors of Chronic Active B-Cell Receptor Signaling (AID 485345; active = well fitted curve in the direction sought with a large enough effect in the main read-out, with a control signal flat, not every such curve was filed as active)
Procedure, shortened: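 TMD8 ABC-DLBCL cells stably carrying doxycycline-inducible IkappaBalpha–green luciferase fusion plus unfused red luciferase; compounds 46 uM to 3 nM, 4 h at 37C with doxycycline. Corrected green/red luminescence ratio normalized to 10 uM MG-132 and basal cell wells; curves fitted.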

[14] = target: Beta-2 adrenergic receptor (Homo sapiens) (UniProt P07550); experiment: qHTS validation assay of beta-arrestin-biased ligands of beta2-adrenergic receptor (AID 485366)
Sequence of Beta-2 adrenergic receptor (Homo sapiens) (P07550 whole entry, looked up): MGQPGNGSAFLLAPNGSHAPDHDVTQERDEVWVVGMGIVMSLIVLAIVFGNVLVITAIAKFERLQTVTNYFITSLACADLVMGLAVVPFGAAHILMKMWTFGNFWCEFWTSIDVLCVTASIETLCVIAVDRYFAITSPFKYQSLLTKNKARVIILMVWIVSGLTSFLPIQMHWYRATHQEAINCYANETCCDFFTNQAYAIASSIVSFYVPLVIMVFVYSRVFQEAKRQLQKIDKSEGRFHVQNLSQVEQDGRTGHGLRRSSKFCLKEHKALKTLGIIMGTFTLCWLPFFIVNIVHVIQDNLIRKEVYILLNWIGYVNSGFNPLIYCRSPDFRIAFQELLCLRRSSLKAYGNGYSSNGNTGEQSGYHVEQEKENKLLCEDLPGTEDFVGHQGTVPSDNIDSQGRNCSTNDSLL
Procedure, shortened: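 Arrestin-recruitment (Tango) reporter: ligand-bound beta2-AR recruits beta-arrestin, releasing tTA, which upregulates luciferase. Titrations of up to 46 microM incubated 18 hr at 37 degrees C before luminescent readout.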

[15] = target: ATP-dependent 6-phosphofructokinase (Trypanosoma brucei brucei) (UniProt O15648); experiment: qHTS Validation Assay to Find Inhibitors of T. brucei phosphofructokinase (AID 485368); settings: outcome: dose series up to 57.5 µM
Sequence of ATP-dependent 6-phosphofructokinase (Trypanosoma brucei brucei) (O15648 whole entry, looked up): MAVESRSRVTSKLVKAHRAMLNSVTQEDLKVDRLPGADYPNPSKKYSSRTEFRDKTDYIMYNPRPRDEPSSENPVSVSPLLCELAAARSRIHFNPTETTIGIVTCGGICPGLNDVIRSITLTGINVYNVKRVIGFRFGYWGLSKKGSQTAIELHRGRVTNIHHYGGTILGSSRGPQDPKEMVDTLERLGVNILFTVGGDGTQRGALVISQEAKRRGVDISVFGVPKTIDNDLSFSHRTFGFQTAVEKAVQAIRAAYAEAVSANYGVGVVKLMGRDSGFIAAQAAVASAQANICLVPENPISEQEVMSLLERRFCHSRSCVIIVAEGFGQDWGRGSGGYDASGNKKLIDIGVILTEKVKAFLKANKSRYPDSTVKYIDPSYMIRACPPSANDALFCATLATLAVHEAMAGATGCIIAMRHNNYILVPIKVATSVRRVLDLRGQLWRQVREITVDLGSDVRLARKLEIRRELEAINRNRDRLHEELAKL
Procedure, shortened: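 Steps: substrate mix (0.5 mM F6P, 0.1 mM ATP, MgCl2, TEA pH 8.0); compound; 1.25 nM T. brucei PFK; 45 min RT; ATP depletion 10 min; ADP-to-ATP detection 10 min; luminescence read; curve fitting and classification.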

[16] = Quantitative high throughput screen for delayed death inhibitors of the malarial parasite plastid, 96 hour incubation (AID 488745);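 also: luciferase-expressing P. falciparum in erythrocytes at 2% hematocrit and 0.1% parasitemia; series mostly up to about 29 µM; nearly all actives have a fitted effect of over 70% in size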
Procedure, shortened: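 Growth of reporter-bearing P. falciparum in red cells is measured after 96 h with compound, covering two erythrocytic cycles. Luminescence from the integrated luciferase serves as the growth signal.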

[17] = Quantitative high throughput screen for delayed death inhibitors of the malarial parasite plastid, 48 hour incubation (AID 488752); also: nearly all actives have a fitted effect of over 65% in size
Procedure, shortened: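 One parasite generation (48 h, 37 C, 5% CO2) of luciferase-reporter P. falciparum in erythrocytes is run with test compound; decreased luminescence indicates inhibited growth.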

[18] = target: Thioredoxin reductase 1, cytoplasmic (Rattus norvegicus) (UniProt O89049); experiment: qHTS Assay for Substrates of Mammalian Selenoprotein Thioredoxin Reductase 1 (TrxR1) (AID 488772);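 also: NADPH fluorescence in the first read after selenite addition and not the 8 min delta; series mostly up to about 57 µM; a drop in NADPH fluorescence below the no-compound background marks a TrxR1 substrate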
Sequence of Thioredoxin reductase 1, cytoplasmic (Rattus norvegicus) (O89049 whole entry, looked up): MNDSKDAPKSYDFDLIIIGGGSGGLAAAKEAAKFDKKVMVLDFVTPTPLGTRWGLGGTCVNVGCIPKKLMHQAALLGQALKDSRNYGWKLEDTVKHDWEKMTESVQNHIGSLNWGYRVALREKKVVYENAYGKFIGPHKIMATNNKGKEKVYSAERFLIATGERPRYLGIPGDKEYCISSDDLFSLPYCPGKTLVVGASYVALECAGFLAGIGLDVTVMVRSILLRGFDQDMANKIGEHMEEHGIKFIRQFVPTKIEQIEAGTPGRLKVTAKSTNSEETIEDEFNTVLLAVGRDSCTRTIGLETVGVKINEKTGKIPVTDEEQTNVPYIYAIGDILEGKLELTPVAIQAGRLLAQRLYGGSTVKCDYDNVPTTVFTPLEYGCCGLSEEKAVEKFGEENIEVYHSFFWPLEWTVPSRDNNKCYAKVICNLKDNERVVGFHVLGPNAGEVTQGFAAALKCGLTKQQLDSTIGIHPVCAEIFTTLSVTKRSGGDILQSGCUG
Procedure, shortened: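 Quantitative HTS in Tris-HCl buffer at pH 7.5 with EDTA and Tween-20, using rat TrxR1, 400 uM NADPH and 400 uM selenite (final). A fall in initial NADPH fluorescence relative to background marked substrate behaviour.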

[19] = qHTS Assay for Modulators of Human Peripheral Myelin Protein 22 (PMP22) Expression/Activity (AID 1967; active = well fitted curve in the direction sought with a large enough effect in the signal ratio; the % refers to the signal ratio)
Procedure, shortened: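 Readout is the corrected green/red luminescence ratio after 24 h compound exposure, normalised to untreated cells (0%). Engineered MSC80 mouse Schwann cells express green luciferase from the mouse Pmp22 promoter and red luciferase from EF-alpha as internal control.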

[20] = qHTS Assay for Identification of Small Molecule Inducers of Hypoxia Response (AID 2120; active = well fitted curve in the direction sought with a large enough effect in the signal ratio, with a control signal flat, not every such curve was filed as active; the % refers to the signal ratio)
Procedure, shortened: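 Induction of beta-lactamase reporter activity was measured in CellSensor HRE-bla ME-180 cells after 17 h compound treatment at 37 degrees C, using CCF4 substrate and the 460nm/530nm emission ratio to derive AC50 values.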

Measured: Potency

CCN1CCC[C@H]1CNC(=O)c1c(O)c(Cl)cc(Cl)c1OC
not listed: [19] | [20]
inactive: all other assays above

FC(F)(F)c1ccccc1-n1ccnc1
not listed: [15] | [16] | [19] | [20]
inactive: all other assays above

C#CCN(C)CCCOc1ccc(Cl)cc1Cl
not listed: [2] | [3] | [13] | [16] | [20]
inactive: all other assays above

CCCCCN(CCCCC)C(=O)C(CCC(=O)O)NC(=O)c1ccc(Cl)c(Cl)c1 (configuration not stated)
not listed: [4] | [15] | [20]
inactive: all other assays above

CCN(Cc1ccncc1)C(=O)C(CO)c1ccccc1 (configuration not stated)
not listed: [4] | [20]
inactive: all other assays above

NC(=O)N1c2ccccc2C=Cc2ccccc21
not listed: [19]
inactive: all other assays above

CCCCNC(=O)NS(=O)(=O)c1ccc(C)cc1
not listed: [20]
inactive: all other assays above

Source: PubChem BioAssay (NCATS)
